# GDH-TPI counter-1: GDH-TPI coupling enzyme inhibitors, primary screen, artefact control for M. tuberculosis FBA inhibitor project, biochemical, absorbance, full deck | GDH-TPI coupled enzyme counterscreen, NADH absorbance | inhibition, % at 4.8 µM | 360,000 tested, 1.2% active; in the data active = inhibition above about 30%;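 note: 0% = DMSO wells and 100% = wells lacking the enzyme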
# 3CLpro inhibitor: SARS-CoV 3CLpro protease inhibitors, primary screen, biochemical, quenched FRET | Replicase polyprotein 1ab (Severe acute respiratory syndrome coronavirus), P0C6X7 | recombinant SARS-CoV 3CLpro, quenched FRET peptide cleavage | inhibition, % at 6 µM | 290,000 tested, 0.14% active | AID 1706, 2009; in the data active = inhibition above about 12%
# BH1578 lux ind: inducers of Vibrio cholerae quorum light production without autoinducers, primary screen, BH1578 luxS cqsA deficient, single point. AID 588436, 2011. activation, % at 18.7 µM. V. cholerae BH1578 lux reporter, luminescence, 6 h. 350,000 tested, 0.16% active; in the data active = activation mostly above about 9.7%, no sharp cut-off
# PrPC surface inh: inhibitors of human cell surface prion protein PrPC, primary screen, cell-based, TR-FRET. Major prion protein (Homo sapiens), P04156. TR-FRET read-out. inhibition, % at 13.8 µM. 370,000 tested, 0.43% active. AID 720596, 2013; in the data active = inhibition above about 24%; note: 0% = median of the test wells and 100% = reference compound wells
# Mtb FBA inh: Mtb FBA enzyme inhibitors, primary screen, biochemical, fluorescence, strain H37Rv; inhibition, % at 1 µM; 360,000 tested, 2.3% active; purified M. tuberculosis FBA, fluorescence read-out; Fructose-bisphosphate aldolase (Mycobacterium tuberculosis (strain ATCC 25618 / H37Rv)), …;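 note: 0% = vehicle and 100% = reference inhibitor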
# Target sequence (P9WQA3 whole entry, looked up): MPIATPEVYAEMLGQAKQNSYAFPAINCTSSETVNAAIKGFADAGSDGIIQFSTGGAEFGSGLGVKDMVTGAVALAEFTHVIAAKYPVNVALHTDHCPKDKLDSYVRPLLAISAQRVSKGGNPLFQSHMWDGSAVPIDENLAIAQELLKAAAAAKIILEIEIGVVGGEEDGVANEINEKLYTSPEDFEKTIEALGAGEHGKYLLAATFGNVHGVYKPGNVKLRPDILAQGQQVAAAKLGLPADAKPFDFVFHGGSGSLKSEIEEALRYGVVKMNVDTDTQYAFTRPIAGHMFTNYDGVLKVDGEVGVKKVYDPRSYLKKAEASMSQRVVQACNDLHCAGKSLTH
# Mtb FBA inh conf: M. tuberculosis aldolase blockers, biochemical, fluorescence, strain H37Rv, confirmation; AID 651616, 2012; inhibition, % at 1 µM; shares compounds with Mtb FBA inh; purified M. tuberculosis FBA, fluorescence read-out; 5,600 tested, 78% active;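 note: 0% = vehicle wells and 100% = reference inhibitor wells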
# GDH-TPI counter-2: GDH-TPI coupling enzyme inhibitors, artefact control for M. tuberculosis FBA inhibitor project, biochemical, fluorescence, high throughput; shares compounds with Mtb FBA inh; GDH-TPI coupled enzyme counterscreen; inhibition, % at 1 µM; 5,600 tested, 81% active; AID 652141, 2013; in the data active = inhibition above about 10%
# GDH-TPI DR: GDH-TPI coupling enzyme inhibitors, dose response, artefact control for M. tuberculosis FBA inhibitor project, biochemical, fluorescence, IC50. shares compounds with Mtb FBA inh. IC50, µM. 170 tested, 79% active. GDH-TPI coupled enzyme assay, artifact counterscreen; call rule not given here
# The depositor's hits bear a star; i = inactive; nt = not tested or not shown; + = active, no number. The list is not random: actives were taken first. Their share in the collection is about 3.9%. Cut-off read from the data, not from the text of the source, unless noted: active = inhibition above about 27%; inactive = the rest.
SMILES,GDH-TPI counter-1,3CLpro inhibitor,BH1578 lux ind,PrPC surface inh,Mtb FBA inh,Mtb FBA inh conf,GDH-TPI counter-2,others
CC(C)[C@H](NC(=O)c1cc2cc(Cl)ccc2n1C)C(=O)N1CCC(C(=O)O)CC1,-6,-1,i,0,4,nt,nt,
O=C(Nc1ncccn1)c1ccc(Cl)c([N+](=O)[O-])c1,6,-2,-5,-31,1,nt,nt,
COCCn1c(-c2ccc3ccccc3c2)nc2c1c(=O)[nH]c(=O)n2CC(C)C,-2,2,-4,6,73*,98*,83*,
CCOc1ccc(-c2nc(C#N)c(N3CCN(CC)CC3)o2)cc1,28,0,i,7,59*,44*,49*,
CCOC(=O)c1sc2nc(C)nc(NCCc3ccc(S(N)(=O)=O)cc3)c2c1C,4,-1,i,1,35*,96*,78*,
Cc1ccc(-c2nn(CC(=O)NN3CCOCC3)c(=O)c3ccccc23)cc1,9,-1,i,-1,1,nt,nt,
CCCC[n+]1ccn(-c2nc3ccccc3nc2[N-]S(=O)(=O)c2ccccc2)c1,14,3,-4,0,33*,+,197*,
Cc1c(OCC(=O)NC(Cc2ccc(Cl)cc2)C(=O)O)ccc2c1oc(=O)c1ccccc12 (centres undefined),16,6,-1,2,17,nt,nt,
O=C(O)CN1C(=O)C(=O)N(Cc2ccc(Cl)c(Cl)c2)C1=O,7,1,-1,7,1,nt,nt,
CN1C(=O)c2ccccc2N(C)C1c1ccccc1Cl (centres undefined),-7,-1,i,7,64*,57*,38*,
CCOC(=O)c1c(NC(=O)COC(=O)Cc2n[nH]c(=O)c3ccccc23)sc(C(=O)NC)c1C,5,nt,0,2,1,nt,nt,
CCc1ccccc1Cn1c(=O)oc2cccnc21,-7,-2,-1,0,40*,41*,37*,
CN1[C@@H](Cc2ccccc2)COc2cccc(N3CCSCC3)c2S1(=O)=O,nt,nt,nt,-9,nt,nt,nt,
O=C(Nc1ccc2ccccc2c1)N1CCN(c2ncccc2C(F)(F)F)CC1,-3,5,3,1,37*,-9,-5,
COc1ccc(-c2cc(C(=O)OCc3ccccn3)c3ccccc3n2)cc1,1,4,0,4,44*,107*,86*,
O=C1NC(=O)C2(COC(c3ccccc3Cl)OC2)S1 (centres undefined),-7,1,nt,0,-7,nt,nt,
Cc1ccc(S(=O)(=O)c2cc3ccccc3nc2N)cc1,1,3,1,-4,36*,+,193*,
CC1(C)CC(=O)c2cc(OCC(=O)NCCN3CCOCC3)ccc2O1,3,3,0,2,34*,57*,40*,
O=[N+]([O-])c1ccccc1S(=O)(=O)Nc1ccc(-c2ccc(N3CCOCC3)nn2)cc1,15,nt,i,-6,53*,+,+,
CC1=CC(c2ccccc2)n2nc(NC(=O)CCCC(=O)O)nc2N1 (centres undefined),-5,-1,i,-10,62*,83*,73*,
CCOc1ccc(NC(=O)NNC(=O)c2ccc3ccccc3c2O)cc1,10,6,-4,9,40*,28*,10,GDH-TPI DR=5.7*
Cc1cc(OC(C)C(=O)NCc2cccnc2)c2c3c(c(=O)oc2c1)CCC3 (centres undefined),6,2,-1,-10,21,nt,nt,
O=C(NCc1ccncc1)C1Cc2c(-c3ccc4c(c3)OCO4)ccnc2O1 (centres undefined),-4,nt,i,1,45*,59*,44*,
CC(=NNc1ccccc1)C(C)=NNc1ccccc1,8,nt,-7,8,-1,nt,nt,
O=C(CS(=O)(=O)c1ccccc1)c1cc2ccccc2oc1=O,8,1,0,nt,0,nt,nt,
SMILES,GDH-TPI counter-1,3CLpro inhibitor,BH1578 lux ind,PrPC surface inh,Mtb FBA inh,Mtb FBA inh conf,GDH-TPI counter-2,others
O=C(O)CCc1nc2ccccc2n(CCc2ccccc2)c1=O,9,-9,i,10,13,nt,nt,
CCCCn1nc2cc(C(=O)N[C@H](C)C3CCCCC3)ccc2c1OCC,-4,-2,-4,9,53*,45*,39*,
COc1ccc(OC)c(NC(=S)N2CCN(C(=O)C3CCCO3)CC2)c1 (centres undefined),-7,-3,0,1,1,nt,nt,
Cc1cccc(NC(=O)CNC(=O)COc2ccc(-c3ccc(C#N)cc3)cc2)c1C,10,-4,0,-2,29*,101*,80*,
CCCCN(CC)CCNC(=O)c1cc2c(=O)[nH]c3ccc(C)cc3c2s1,14,-9,i,-11,36*,59*,46*,
COC(=O)C1C(O)=C(C=Nc2cccc3ccccc23)C(=O)CC1(C)C (centres undefined),5,1,0,-9,32*,131*,93*,
COc1ccc2[nH]c3c(NCCCOC(C)C)ncnc3c2c1,2,1,i,6,99*,63*,47*,
CC(C)[C@H](NC(=O)c1c(F)cccc1F)C(=O)OCC(=O)NNC(=O)c1ccccc1,0,nt,i,1,-3,nt,nt,
COc1cccc(CNc2nc(NCC3CC3)nc3ccsc23)c1,17,nt,i,1,3,nt,nt,
CC(=O)N1CCN(Cc2cc(=O)oc3ccc4ccccc4c23)CC1,nt,nt,nt,-4,4,nt,nt,
C=CCn1c(=O)n(CCOC)c(=O)c2sc3ccccc3c21,11,-6,0,-5,38*,155*,164*,
Fc1ccc(-c2ccnc3nc(-n4cccc4)nn23)cc1,3,0,i,-4,-6,nt,nt,
CC1(C)Oc2ccc3ccc(=O)oc3c2[C@H](O)[C@H]1O,18,nt,-1,-3,58*,69*,59*,
O=C(Nc1ccc(Cl)cn1)c1cccc(S(=O)(=O)N2CCCCCC2)c1,-1,nt,-4,0,0,nt,nt,
N#Cc1cccc(C#N)c1NCC1CCCO1 (centres undefined),13,-3,i,-5,97*,184*,122*,

# Bioassay records deposited in PubChem by several laboratories.
